# Data published in the supplement of paper PMC8728848.
# Many of the other results were omitted from the sample, so the strongest signals are more common in it than they were.
# B1: MAL-II (Maackia amurensis), P93248 (protein)
# chain: ATSNSKPTQVLLATFLTFFFLLLNNVNSSDELSFTINNFVPNEADLLFQGEASVSSTGVLQLTRVENGQPQQYSVGRALYAAPVRIWDNTTGSVASFSTSFTFVVKAPNPTITSDGLAFFLAPPDSQIPSGRVSKYLGLFNNSNSDSSNQIVAVEFDTYFGHSYDPWDPNYRHIGIDVNGIESIKTVQWDWINGGVAFATITYLAPNKTLIASLVYPSNQTSFIVAASVDLKEILPEWVRVGFSAATGYPTQVETHDVLSWSFTSTLEANSDAATENNVHIARYTA
# Tests used:
# Test in all cases: glycan array binding signal (z-score within array); higher = stronger binding
# Conditions in all cases: glycan notation: IUPAC condensed, linker removed
# [1] = biological target: Fuc(a1-2)Gal(b1-3)GalNAc(a1-3)[Fuc(a1-2)]Gal(b1-4)GlcNAc
# How it was run: (§1)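 From the Consortium for Functional Glycomics database, 3228 arrays were curated, keeping only those whose protein sequence was available. Binding is given as a within-array Z-score averaged across arrays sharing a protein sequence and across linkers. Negative Z-scores can be read as non-binding.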
# [2] = biological target: Fuc(a1-2)[Gal(a1-3)]Gal(b1-3)GlcNAc(b1-2)Man(a1-3)[Fuc(a1-2)[Gal(a1-3)]Gal(b1-3)GlcNAc(b1-2)Man(a1-6)]Man(b1-4)GlcNAc(b1-4)[Fuc(a1-6)]GlcNAc
# How it was run: as §1
# [3] = biological target: Fuc(a1-2)[Gal(a1-3)]Gal(b1-3)GlcNAc(b1-3)GalNAc
# How it was run: as §1
# [4] = biological target: Fuc(a1-2)[Gal(a1-4)]Gal(b1-4)GlcNAc
# How it was run: as §1
# [5] = biological target: Fuc(a1-2)[GalNAc(a1-3)]Gal(b1-3)GlcNAc(b1-6)GalNAc
# How it was run: as §1
# [6] = biological target: Fuc(a1-2)[GalNAc(a1-3)]Gal(b1-4)GlcNAc(b1-3)Gal(b1-4)GlcNAc
# How it was run: as §1
# [7] = biological target: Fuc(a1-3)[Gal3S(b1-4)]GlcNAc
# How it was run: as §1
# [8] = biological target: Gal(a1-3)Fuc(a1-2)Gal(b1-4)GlcNAc(b1-3)[Gal(a1-3)Fuc(a1-2)Gal(b1-4)GlcNAc(b1-6)]GalNAc
# How it was run: as §1
# [9] = biological target: Gal(a1-3)Gal(b1-4)GlcNAc(b1-2)Man
# How it was run: as §1
# [10] = biological target: Gal(a1-3)Gal(b1-4)GlcNAc(b1-2)Man(a1-3)[Gal(a1-3)Gal(b1-4)GlcNAc(b1-2)Man(a1-6)]Man(b1-4)GlcNAc(b1-4)GlcNAc
# How it was run: as §1
# [11] = biological target: Gal(a1-3)[Gal(a1-4)]Gal(b1-4)GlcNAc
# How it was run: as §1
# [12] = biological target: Gal(a1-4)Gal(b1-4)Glc
# How it was run: as §1
# [13] = biological target: Gal(a1-4)Gal(b1-4)GlcNAc
# How it was run: as §1
# [14] = biological target: Gal(b1-3)GlcNAc(b1-3)Gal(b1-3)GlcNAc
# How it was run: as §1
# [15] = biological target: Gal(b1-3)GlcNAc(b1-3)Gal(b1-4)GlcNAc(b1-3)Gal(b1-4)GlcNAc(b1-2)[Gal(b1-3)GlcNAc(b1-3)Gal(b1-4)GlcNAc(b1-3)Gal(b1-4)GlcNAc(b1-6)]Man(a1-6)[Gal(b1-3)GlcNAc(b1-3)Gal(b1-4)GlcNAc(b1-3)Gal(b1-4)GlcNAc(b1-2)Man(a1-3)]Man(b1-4)GlcNAc(b1-4)[Fuc(a1-6)]GlcNAc
# How it was run: as §1
# [16] = biological target: Gal(b1-4)GalNAc(b1-3)[Fuc(a1-2)]Gal(b1-4)GlcNAc
# How it was run: as §1
# [17] = biological target: Gal(b1-4)GlcNAc(b1-2)Man(a1-3)[GlcNAc(b1-4)][Gal(b1-4)GlcNAc(b1-2)Man(a1-6)]Man(b1-4)GlcNAc(b1-4)GlcNAc
# How it was run: as §1
# [18] = biological target: Gal(b1-4)GlcNAc(b1-2)[Gal(b1-4)GlcNAc(b1-4)]Man(a1-3)[Gal(b1-4)GlcNAc(b1-2)[Gal(b1-4)GlcNAc(b1-6)]Man(a1-6)]Man(b1-4)GlcNAc(b1-4)GlcNAc
# How it was run: as §1
# [19] = biological target: Gal(b1-4)GlcNAc(b1-3)Gal(b1-4)GlcNAc(b1-3)Gal(b1-4)GlcNAc(b1-2)Man(a1-3)[Gal(b1-4)GlcNAc(b1-3)Gal(b1-4)GlcNAc(b1-3)Gal(b1-4)GlcNAc(b1-2)Man(a1-6)]Man(b1-4)GlcNAc(b1-4)GlcNAc
# How it was run: as §1
# [20] = biological target: Gal(b1-4)GlcNAc(b1-6)Gal(b1-4)GlcNAc
# How it was run: as §1
# [21] = biological target: Gal3S(b1-3)GalNAc
# How it was run: as §1
# [22] = biological target: Gal3S(b1-3)GlcNAc
# How it was run: as §1
# [23] = biological target: Gal3S(b1-4)Glc
# How it was run: as §1
# [24] = biological target: Gal3S(b1-4)Glc6S
# How it was run: as §1
# [25] = biological target: Gal3S(b1-4)GlcNAc6S
# How it was run: as §1
# [26] = biological target: Gal3S(b1-4)[Fuc(a1-3)]GlcNAc6S
# How it was run: as §1
# [27] = biological target: Gal3S4S(b1-4)GlcNAc
# How it was run: as §1
# [28] = biological target: Gal3S6S(b1-4)GlcNAc
# How it was run: as §1
# [29] = biological target: Gal4S6S(b1-4)GlcNAc
# How it was run: as §1
# [30] = biological target: GalNAc(b1-4)GlcNAc6S
# How it was run: as §1
# [31] = biological target: GlcNAc(b1-2)Man(a1-3)[GlcNAc(b1-4)][GlcNAc(b1-2)Man(a1-6)]Man(b1-4)GlcNAc(b1-4)[Fuc(a1-6)]GlcNAc
# How it was run: as §1
# [32] = biological target: GlcNAc(b1-3)Gal(b1-4)GlcNAc(b1-3)GalNAc
# How it was run: as §1
# [33] = biological target: Kdn(a2-3)Gal(b1-3)GalNAc
# How it was run: as §1
# [34] = biological target: Man(a1-3)[Man(a1-6)]Man(a1-6)[Man(a1-3)]Man(b1-4)GlcNAc(b1-4)GlcNAc
# How it was run: as §1
# [35] = biological target: Man(a1-3)[Man(a1-6)]Man(b1-4)GlcNAc(b1-4)[Fuc(a1-6)]GlcNAc
# How it was run: as §1
# [36] = biological target: Neu5Ac(a2-3)Gal(b1-3)GalNAc
# How it was run: as §1
# [37] = biological target: Neu5Ac(a2-3)Gal(b1-3)GalNAc6S
# How it was run: as §1
# [38] = biological target: Neu5Ac(a2-3)Gal(b1-3)GlcNAc6S
# How it was run: as §1
# [39] = biological target: Neu5Ac(a2-3)Gal(b1-3)[GlcNAc(b1-6)]GalNAc
# How it was run: as §1
# [40] = biological target: Neu5Ac(a2-3)Gal(b1-3)[Neu5Ac(a2-6)]GalNAc
# How it was run: as §1
# [41] = biological target: Neu5Ac(a2-3)Gal(b1-4)GlcNAc(b1-2)[Neu5Ac(a2-3)Gal(b1-4)GlcNAc(b1-4)]Man(a1-3)[GlcNAc(b1-4)][Neu5Ac(a2-3)Gal(b1-4)GlcNAc(b1-4)Man(a1-6)]Man(b1-4)GlcNAc(b1-4)GlcNAc
# How it was run: as §1
# [42] = biological target: Neu5Ac(a2-3)Gal(b1-4)GlcNAc(b1-3)Gal
# How it was run: as §1
# [43] = biological target: Neu5Ac(a2-3)Gal(b1-4)GlcNAc(b1-6)[Neu5Ac(a2-3)Gal(b1-3)]GalNAc
# How it was run: as §1
# [44] = biological target: Neu5Ac(a2-3)Gal(b1-4)GlcNAc6S
# How it was run: as §1
# [45] = biological target: Neu5Ac(a2-3)Gal(b1-4)[Fuc(a1-3)]GlcNAc(b1-6)[Neu5Ac(a2-3)Gal(b1-3)]GalNAc
# How it was run: as §1
# [46] = biological target: Neu5Ac(a2-3)Gal6S(b1-4)[Fuc(a1-3)]GlcNAc
# How it was run: as §1
# [47] = biological target: Neu5Ac(a2-3)[GalNAc(b1-4)]Gal(b1-4)GlcNAc
# How it was run: as §1
# [48] = biological target: Neu5Ac(a2-6)Gal
# How it was run: as §1
# [49] = biological target: Neu5Ac(a2-6)Gal(b1-3)GlcNAc(b1-3)[Gal(b1-4)GlcNAc(b1-6)]Gal(b1-4)Glc
# How it was run: as §1
# [50] = biological target: Neu5Ac(a2-6)Gal(b1-4)Glc
# How it was run: as §1
# [51] = biological target: Neu5Ac(a2-6)Gal(b1-4)GlcNAc(b1-2)Man(a1-3)[Neu5Ac(a2-6)Gal(b1-4)GlcNAc(b1-2)Man(a1-6)]Man(b1-4)GlcNAc(b1-4)[Fuc(a1-6)]GlcNAc
# How it was run: as §1
# [52] = biological target: Neu5Ac(a2-6)Gal(b1-4)GlcNAc(b1-3)Gal(b1-3)GlcNAc
# How it was run: as §1
# [53] = biological target: Neu5Ac(a2-8)Neu5Ac(a2-3)Gal(b1-4)GlcNAc
# How it was run: as §1
binder,measurement,setting,value
B1,glycan array binding signal (z-score),[1],-0.182
same,glycan array binding signal (z-score),[2],0.051
same,glycan array binding signal (z-score),[3],-0.241
same,glycan array binding signal (z-score),[4],-0.171
same,glycan array binding signal (z-score),[5],-0.266
same,glycan array binding signal (z-score),[6],-0.177
same,glycan array binding signal (z-score),[7],-0.195
same,glycan array binding signal (z-score),[8],-0.261
same,glycan array binding signal (z-score),[9],-0.188
same,glycan array binding signal (z-score),[10],0.244
same,glycan array binding signal (z-score),[11],-0.252
same,glycan array binding signal (z-score),[12],-0.133
same,glycan array binding signal (z-score),[13],-0.185
same,glycan array binding signal (z-score),[14],-0.172
same,glycan array binding signal (z-score),[15],0.068
same,glycan array binding signal (z-score),[16],-0.263
same,glycan array binding signal (z-score),[17],-0.267
same,glycan array binding signal (z-score),[18],-0.229
same,glycan array binding signal (z-score),[19],0.674
same,glycan array binding signal (z-score),[20],-0.23
same,glycan array binding signal (z-score),[21],8.15
same,glycan array binding signal (z-score),[22],2.09
same,glycan array binding signal (z-score),[23],1.81
same,glycan array binding signal (z-score),[24],3.27
same,glycan array binding signal (z-score),[25],6.03
same,glycan array binding signal (z-score),[26],2.12
same,glycan array binding signal (z-score),[27],-0.162
same,glycan array binding signal (z-score),[28],-0.222
same,glycan array binding signal (z-score),[29],-0.156
same,glycan array binding signal (z-score),[30],-0.292
same,glycan array binding signal (z-score),[31],-0.148
same,glycan array binding signal (z-score),[32],-0.159
same,glycan array binding signal (z-score),[33],3.27
same,glycan array binding signal (z-score),[34],-0.107
same,glycan array binding signal (z-score),[35],-0.337
same,glycan array binding signal (z-score),[36],3.54
same,glycan array binding signal (z-score),[37],5.77
same,glycan array binding signal (z-score),[38],-0.11
same,glycan array binding signal (z-score),[39],3.23
same,glycan array binding signal (z-score),[40],7.48
same,glycan array binding signal (z-score),[41],-0.282
same,glycan array binding signal (z-score),[42],-0.196
same,glycan array binding signal (z-score),[43],3.13
same,glycan array binding signal (z-score),[44],-0.215
same,glycan array binding signal (z-score),[45],0.889
same,glycan array binding signal (z-score),[46],-0.22
same,glycan array binding signal (z-score),[47],-0.213
same,glycan array binding signal (z-score),[48],-0.234
same,glycan array binding signal (z-score),[49],-0.18
same,glycan array binding signal (z-score),[50],-0.184
same,glycan array binding signal (z-score),[51],-0.089
same,glycan array binding signal (z-score),[52],-0.178
same,glycan array binding signal (z-score),[53],-0.255
